Laboratory results published in ChEMBL document CHEMBL4513216, “Probing the Open Global Health Chemical Diversity Library for Multistage-Active Starting Points for Next-Generation Antimalarials” (ACS Infect Dis, 2020).
The campaign covered roughly 65,000 compounds. About 2,100 (3.2%) showed an effect of 50% or more. The median lay at about -52%. The entries come from a sample that favours strong results as a whole.

tested on: Plasmodium falciparum; assay: Screen against P. falciparum Asexual Blood Stage (ABS), at 5uM; format: functional, Dd2; conditions: tested at 5 uM

Going from `CS(=O)(=O)c1ccc(CN2C[C@@H]3CC[C@H]2CN(c2ncccn2)C3)cc1` to `O=C(Cc1ccncc1)N1C[C@H]2CC[C@@H](C1)N(Cc1ccccc1)C2=O`, the INHIBITION rises from -136% to -99.2%.

Going from `CN(Cc1noc(C2CC2)n1)C1CCN(Cc2nnc(C3CC3)o2)C1` (centres undefined) to `CC(=O)N(Cc1noc(C)n1)C1CCN(CCOc2ccccc2)C1` (centres undefined), the INHIBITION rises from -122% to -79.1%.

Compared with `CC(C)(C)C(N)C1=NC(=C2N=CN=N2)NO1` (centres undefined), `Cc1csc2ncnc(N3CCC(Cn4cc(C(C)(C)N)nn4)CC3)c12` is higher in INHIBITION: -49.9% for the first, 35% for the second.

Going from `CCn1c(=NC(=O)CSCC(=O)Nc2nccs2)sc2ccccc21` to `CN(CC(=O)Nc1cnn(-c2ccccc2S(C)(=O)=O)c1)C1CC1`, the INHIBITION falls from 32.3% to -85.55%.

Compared with `CC(NCc1cnc(N2CCOCC2)nc1)c1ccc(Cl)s1` (centres undefined), `c1cc(N2CCSCC2)ccc1CNc1cncc2nnnn12` is lower in INHIBITION: -25.9% for the first, -119% for the second.

First: c1csc(CN2CCO[C@@H]3CN(C4CCOCC4)C[C@@H]3C2)c1
Second: COCCN1CCO[C@H]2CN(C(=O)c3cccs3)C[C@H]21
The INHIBITION of the first is lower: -93.2% for the first, -92.4% for the second.

Compared with `Cc1noc(C)c1CN1Cc2cnn(C)c2C(COCC2CC2)C1` (centres undefined), `Cc1noc(C)c1CN1CCCC(CN(C(=O)OC(C)(C)C)C(C)C)C1` (centres undefined) is higher in INHIBITION: -81.3% for the first, 54.1% for the second.

Going from `Cc1ccc(CN2CCS(=O)(=O)C(C)(C)C2)cc1C` to `Cc1ccc(CN2CCC3(CCCN(Cc4ccc(F)c(F)c4)C3)C2)o1` (centres undefined), the INHIBITION rises from -98.2% to 28.1%.

Compared with `COc1ccc(NC(=O)CNc2ccc(Br)cc2F)cc1`, `COCCNCc1ccc(OCC(=O)NC(C)(C)C)cc1` is lower in INHIBITION: -68.8% for the first, -80.9% for the second.

Going from `COc1cccc(CNCc2c(C(C)C)nn(C)c2N(C)C)c1OC` to `COc1ccc(OC)c(CNCc2c(C(C)C)nn(C)c2N(C)C)c1`, the INHIBITION rises from 33.3% to 69.3%.

Compared with `COc1cccc(CNCc2c(C(C)C)nn(C)c2N(C)C)c1`, `Cc1cc(N(C)CCN(C)C)n2nc(C)cc2n1` is lower in INHIBITION: -5.49% for the first, -113% for the second.

First: CC(C)COc1cncc(N2CCCN(c3ncccn3)CC2)n1
Second: CNC(=O)CC1CC2(CCN(c3ncccn3)CC2)c2ccccc21 (centres undefined)
The INHIBITION of the first is lower: -186% for the first, -87% for the second.

Compared with `c1ccc(C2=NOC3(CCN(Cc4c[nH]c5ccccc45)CC3)C2)cc1`, `Cn1ccc(CN2CCCC23CCN(Cc2ccccc2F)CC3)n1` is lower in INHIBITION: 36.1% for the first, 0.737% for the second.

Compared with `O=C(c1cn[nH]c1)N1CCC2(CCCN(Cc3ccc(F)c(F)c3)C2)C1` (centres undefined), `Fc1ccc(CN2CCCC3(CCN(Cc4ncc[nH]4)C3)C2)cc1F` (centres undefined) is higher in INHIBITION: -25.8% for the first, 60.9% for the second.

First: CCc1nc2c(s1)C(N(C)C(=O)c1csnn1)CCC2 (centres undefined)
Second: CCOC(=O)CC1(Nc2nc(C)nc3c2cnn3C)CCCCC1
The INHIBITION of the first is lower: -32.3% for the first, -25.2% for the second.

First: COCC1(Nc2nc(C)nc3c2cnn3C)CCCC1
Second: Cc1nc(NC2(CN3CCCCC3)CCCCC2)c2cnn(C)c2n1
The INHIBITION of the first is lower: -142% for the first, 56% for the second.

First: Cc1nc(C(=O)NCCS(=O)(=O)N2CCCC2)cs1
Second: NC(=O)[C@@H]1Cc2ccccc2CN1S(=O)(=O)N1CCCCC1
The INHIBITION of the first is higher: -31.8% for the first, -124% for the second.

Compared with `Cc1nc(COc2ccc(OC3CCCCNC3=O)cc2)oc1C` (centres undefined), `COc1ccc(Oc2nccc3occc23)cc1CN1CCCC1` is higher in INHIBITION: -151% for the first, 61.8% for the second.

Compared with `O=C(Nc1ccc2c(c1)C(=O)NC2=O)c1cccs1`, `CCc1cnc(CNC(=O)NCCc2ccc(O)cc2)s1` is higher in INHIBITION: -80.7% for the first, -13.3% for the second.

First: CCC(=O)N1CCC2(CC1)COCCN2Cc1ccc(F)cc1
Second: Cc1ccc(C(=O)N2CCC3(CCN3Cc3ccc(F)cc3)C2)cn1 (centres undefined)
The INHIBITION of the first is higher: -31.7% for the first, -74.2% for the second.

Compared with `Cn1cc(N2CC3(CCN(CC4CC4)CC3)OCC2=O)cn1`, `CCCC1CCCN(Cc2csc(-c3cnn(C)c3)n2)CC1` (centres undefined) is higher in INHIBITION: -53.1% for the first, 54.1% for the second.

Going from `Cc1noc(-c2ccnc(Oc3ccc(CN4CCCC4)cc3F)c2)n1` to `Cc1noc(-c2ccnc(Oc3ccc(CN4CCCC4)cc3C)c2)n1`, the INHIBITION rises from -38.8% to 53.3%.

Compared with `Cc1noc(-c2ccnc(Oc3ccccc3CN3CCCCC3)c2)n1`, `COc1cc(Oc2cnc3ccccc3n2)ccc1CN1CCCC1` is higher in INHIBITION: -36.8% for the first, 59% for the second.

Compared with `Cc1ccc(-c2nnc(CN3CCc4nn(C)c(=O)cc4C3)o2)cc1`, `c1coc(-c2nnc(CN3CCCC(CN4CCCCCC4)C3)o2)c1` (centres undefined) is lower in INHIBITION: -38.4% for the first, -67.1% for the second.

Going from `CCOC(=O)N1CCN(c2nc(NC3CC3)c3ccccc3n2)CC1` to `Cc1nc(CNC(=O)Nc2cc(F)ccc2N2CCN(C)CC2)no1`, the INHIBITION falls from 4.86% to -28.8%.

Going from `Cc1csc2c(C3CCCN(C(=O)CCn4ccnc4)C3)nc(C)n12` (centres undefined) to `Cc1nccc(N[C@H]2CN(C(=O)CCN3CCCC3=O)C[C@@H]2C(C)C)n1`, the INHIBITION falls from -97.3% to -132%.

Compared with `COCCN(CC1CCCN(C2Cc3ccccc3C2)C1)C(=O)CO` (centres undefined), `COCCN(CC1CCCN(C2Cc3ccccc3C2)C1)C(=O)COC` (centres undefined) is lower in INHIBITION: 59.9% for the first, 39.5% for the second.

Compared with `COCCN(CC1CCCN(C2Cc3ccccc3C2)C1)C(=O)CSC` (centres undefined), `COCCN1CC[C@@H]2OC[C@H](C(=O)N(C)Cc3ccccn3)C[C@@H]2C1` is higher in INHIBITION: 1.3% for the first, 11.1% for the second.

Compared with `O=C(NC1CCC1)C1=NOC2(CCN(Cc3ccc(F)cc3)C2)C1` (centres undefined), `CC(NC(=O)NC1CCN(Cc2ccncc2)CC1)c1ccc(F)cc1` (centres undefined) is lower in INHIBITION: -11.6% for the first, -35.2% for the second.

Going from `c1ccc(CN2CC[C@@H]3O[C@@H](COCCN4CCCC4)CC[C@@H]32)nc1` to `c1cncc(COCC2CC[C@H]3[C@H](CCN3CC3CCOCC3)O2)c1` (some centres undefined), the INHIBITION rises from -36% to -5.45%.

First: c1cc(CN2CCCC2)ccc1CNc1cncc2nnnn12
Second: c1ccc(CN2CCCC2)c(CNc2cncc3nnnn23)c1
The INHIBITION of the first is lower: -31.2% for the first, 61.4% for the second.

Compared with `Cc1cc(C(=O)N2C[C@@H]3COC[C@]3(CN(C)C)C2)sc1C`, `Cc1cc(F)ccc1C(=O)N1C[C@@H]2COC[C@]2(CN(C)C)C1` is higher in INHIBITION: -113% for the first, -31.2% for the second.

Going from `Cc1cc(C)nc(N(C)CCN(C)C2CCCC2)n1` to `Cc1cc(N(C)CCN(C)C2CCCC2)n2nc(C)cc2n1`, the INHIBITION rises from 28% to 55.7%.

Going from `O=C(c1ccc2[nH]ccc2c1)N1CCn2cc(CN3CCCC3)nc2C1` to `COc1cc(Oc2ccc(C(N)=O)cn2)ccc1CN1CCCC1`, the INHIBITION falls from -38.2% to -42.6%.

First: c1cc(CNCC2OCCc3cn(CC4CC4)nc32)cs1 (centres undefined)
Second: Fc1ccc(CNCC2OCCc3cn(CC4CC4)nc32)cc1 (centres undefined)
The INHIBITION of the first is lower: 47% for the first, 68.9% for the second.

First: COCCn1cc2c(n1)C(CNCc1ccc(F)cc1)OCC2 (centres undefined)
Second: CC(CNC1CCN(Cc2ccncc2)CC1)c1ccc(F)cc1F (centres undefined)
The INHIBITION of the first is lower: -11.4% for the first, 70% for the second.

Compared with `Cc1cccc(N2CC3(CCN(Cc4nccn4C)C3)CC2=O)c1` (centres undefined), `Cc1cccc(C2(CNC(=O)CO)CCCC2)c1` is lower in INHIBITION: -54.9% for the first, -108% for the second.

Compared with `COCc1ncc(CN2CC[C@@H](NC(=O)c3cccnc3)[C@H](O)C2)cn1`, `c1cncc(OC2CCN(CCn3cc4ccccc4n3)CC2)c1` is lower in INHIBITION: -35.5% for the first, -47.4% for the second.

Compared with `CC(C)(C)n1ncc(NCC(O)c2ccccc2)c(Cl)c1=O` (centres undefined), `CC(=O)N1CCN(c2nc3c(cnn3C(C)(C)C)c(=O)[nH]2)CC1` is higher in INHIBITION: -162% for the first, -76.5% for the second.

First: Cc1cccc(C2(CNC(=O)C(C)NC(N)=O)CCCC2)c1 (centres undefined)
Second: Cc1cccc(C2(CNC(=O)C(C)S(C)(=O)=O)CCCC2)c1 (centres undefined)
The INHIBITION of the first is higher: 69.9% for the first, -66% for the second.

Going from `CC(NC(=O)NC1CCN(Cc2ccncc2)CC1)c1cccc(F)c1` (centres undefined) to `COc1ccc(Oc2ncccc2F)cc1CN1CCCC1`, the INHIBITION rises from -98.2% to 15.9%.

Compared with `CC(C)(C)c1cc(NC(=O)CN2CCCC2Cn2cccn2)on1` (centres undefined), `CC(C)N(CC1CCCN(Cc2ccon2)C1)C(=O)OC(C)(C)C` (centres undefined) is higher in INHIBITION: -91.6% for the first, -5.65% for the second.

Going from `NC(=O)C1CCN(C(=O)NCc2cccnc2OCC(F)(F)F)C1` (centres undefined) to `COc1ccc(Oc2ncccc2C(F)(F)F)cc1CN1CCCC1`, the INHIBITION rises from -75.2% to 32.5%.

First: CC(C)(C)n1ncc2c(=O)[nH]c(N3CCC4(CCCCC4)C3)nc21
Second: CN1CCCN(c2nc3c(cnn3C(C)(C)C)c(=O)[nH]2)CC1
The INHIBITION of the first is higher: 52.6% for the first, -12.6% for the second.

First: CCN1CCN(c2ccc(F)cc2C(C)NCc2noc(C)n2)CC1 (centres undefined)
Second: CCN1CCN(c2ccc(F)cc2C(C)NCc2nc(C)no2)CC1 (centres undefined)
The INHIBITION of the first is higher: 53.9% for the first, 7.98% for the second.

Going from `CC(C)N(CC1CCCN(CC(N)=O)C1)C(=O)OC(C)(C)C` (centres undefined) to `CCN(C)C[C@@H]1CN(C(=O)c2cc(C(F)(F)F)n[nH]2)C[C@@H]1CO`, the INHIBITION rises from -14.8% to -5.31%.

Going from `Cn1cc(C2CCCN2Cc2csc(-c3ccccc3)n2)cn1` (centres undefined) to `Cn1cc(C2CCCN2Cc2csc(Cc3ccccc3)n2)cn1` (centres undefined), the INHIBITION falls from 53.8% to 13.8%.

Going from `Cn1cc(-c2nc(CN3CCN(CCO)CC3)cs2)cn1` to `COCCN1CCN(Cc2csc(-c3cnn(C)c3)n2)CC1`, the INHIBITION rises from -59.9% to -30.6%.

First: Cn1cc(C2CCCN2Cc2csc(-c3ccsc3)n2)cn1 (centres undefined)
Second: O=C(Cc1ccsc1)N1CCC(c2noc(-c3cccnc3)n2)CC1
The INHIBITION of the first is higher: -32.1% for the first, -53.4% for the second.

First: CCCS(=O)(=O)CCSc1cccc(C#N)c1
Second: COc1ccc(Oc2cccc(C#N)n2)cc1CN1CCCC1
The INHIBITION of the first is lower: -113% for the first, -20.2% for the second.

Compared with `Fc1cc(Oc2ccc(C(F)(F)F)cn2)cc(F)c1CN1CCCC1`, `COc1cc(Oc2ccc(C(F)(F)F)cn2)ccc1CN1CCCC1` is higher in INHIBITION: 24.4% for the first, 30.2% for the second.

First: COc1ccc(Oc2ccc(C(F)(F)F)cn2)cc1CN1CCCC1
Second: COC[C@@]12CCO[C@@H]1CCN(Cc1ccc(C)s1)C2
The INHIBITION of the first is higher: 51.7% for the first, -35.8% for the second.
